# Test results: PubChem BioAssay AID1209 (Sanford-Burnham Center for Chemical Genomics, 2008)
# About 810 (0.43%) of roughly 190,000 compounds were called active. Shown is part of a subset that was picked to be rich in actives. A number with no mark means an inactive call. No stated cut-off is given here; in the data, active means inhibition above about 50%; inactive means the rest.
# Molecular target: Mannose-6-phosphate isomerase (Homo sapiens) (UniProt P34949)
# Test: MPI enzyme activity inhibition – biochemical, fluorescence intensity, coupled assay, primary screen (AID 1209);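 further: plate controls were DMSO vehicle for no effect and wells lacking substrate for full effect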
# Details: purified PMI enzyme, at 20 µM, hits give high values
# Chain of Mannose-6-phosphate isomerase (Homo sapiens) (P34949 whole entry, looked up): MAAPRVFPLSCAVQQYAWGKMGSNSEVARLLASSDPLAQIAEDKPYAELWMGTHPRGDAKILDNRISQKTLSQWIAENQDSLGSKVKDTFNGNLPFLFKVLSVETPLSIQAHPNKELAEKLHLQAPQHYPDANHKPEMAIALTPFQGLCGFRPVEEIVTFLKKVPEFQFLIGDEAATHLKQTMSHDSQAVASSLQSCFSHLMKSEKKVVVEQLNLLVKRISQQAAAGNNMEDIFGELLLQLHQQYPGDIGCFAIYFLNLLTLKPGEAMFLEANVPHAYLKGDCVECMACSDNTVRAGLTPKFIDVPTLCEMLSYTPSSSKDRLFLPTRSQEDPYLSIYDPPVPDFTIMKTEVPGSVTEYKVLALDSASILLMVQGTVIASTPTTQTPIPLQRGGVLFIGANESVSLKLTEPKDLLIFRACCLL
row,Structure (SMILES),inhibition
1,Cc1nc2ccccc2c(C)c1C(=O)c1ccccc1,-1.1%
2,Fc1ccc(-c2cc(C(F)(F)F)n3ncnc3n2)cc1,-18.4%
3,CC(C(=O)NCCS(=O)(=O)c1ccc(Cl)cc1)S(=O)(=O)c1ccc(Cl)cc1 (stereo unspecified),-15.8%
4,COc1cc(C(=S)NCc2ccccc2)cc(Br)c1O,68.6% (active)
5,NC(=S)N/N=C/c1ccccc1,11.4%
6,CCOC(=O)c1ccc(CC(=O)c2ccc(O)cc2O)o1,-14.1%
7,CCOC(=O)c1c(-c2ccc(C)s2)csc1N,62.1% (active)
8,CC(C)(C)CC(C)(C)NC(=S)Nc1ccc2nc(-c3ccccn3)c(-c3ccccn3)nc2c1,-21.7%
9,CC1=CC(C)(C)Nc2ccc(OC(=O)CN3C(=O)c4cccc5cccc(c45)C3=O)cc21,53.4% (active)
10,Cc1cc(NC(=O)CSc2ncnc3ccccc23)no1,15.8%
11,CCOC(=O)Cc1csc(NC(=O)NC2(C(F)(F)F)Oc3cc(Cl)c(Cl)cc3O2)n1,57.5% (active)
12,COc1cc(C(c2sc3nc(C)nn3c2O)N2CCc3ccccc3C2)cc(OC)c1OC (stereo unspecified),11.5%
13,CCN1CCc2c(C#N)c(NCc3ccccc3)nc(N(CC)CC)c2C1,3%
14,COc1ccc([C@H](C)NC[C@H](O)c2ccc(O)c(NC=O)c2)cc1,0.1%
15,CCCC(=O)NCCCc1nc2ccccc2n1C(C)C,2.7%
16,O=C1c2ccccc2C(=O)N1Cc1nc2ccccc2o1,-0.5%
17,COc1ccccc1NC(=S)N1CCC(C(=O)c2ccc(F)cc2)CC1,1.3%
18,COc1cccc(/C=N/N2CCOCC2)c1O,4.9%
19,Cc1ccc(NC(=O)CSc2nnc(C)c(=O)n2N)cc1,-5.9%
20,COC(=O)c1ccc(C(=O)OC)c(-n2c(=O)c3ccccc3c3ccccc3c2=O)c1,80.2% (active)
21,O=C1OC(Nc2ncccn2)c2ccccc21 (stereo unspecified),4.9%
22,Cc1cccc(N=C2NC(=O)c3cc([N+](=O)[O-])ccc32)c1,-1.4%
23,O=S(=O)(NC1=NCCC1)c1cccc(NC(=S)NCCc2ccccc2)c1,2.3%
24,Cc1occc(=O)c1O,-5.2%
25,CCc1ccc(NC(=S)Nc2ccc(S(=O)(=O)Nc3ncccn3)cc2)cc1,-1.7%
26,C=CCSc1nc2sc3c(c2c(=O)n1CC=C)CCc1ccccc1-3,10.5%

row,Structure (SMILES),inhibition
1,COc1nc(/C(N)=N/O)nc(N2CCCCC2)n1,66.9% (active)
2,CCOc1cccc(CNc2ccc(O)cc2)c1OCc1ccc(Cl)cc1Cl,40.3%
3,COc1ccc(OCc2nnc3n2N=C(c2ccc(OC)cc2)CS3)cc1,-9.9%
4,O=C(O)c1ccc(-c2nc(-c3ccccc3)cs2)cc1,-11.3%
5,NC(=O)CSC1=Nc2ccccc2C2=NC(c3ccccc3)C(=O)N12 (stereo unspecified),-8.5%
6,Cc1ccc(-c2nnc(CSc3nc4cc5c(cc4cc3C)OCO5)o2)cc1,15.5%
7,C=CCn1c(SCC(=O)N2CCCCC2)nnc1-c1ccncc1,-1.3%
8,CCCCn1c(-c2sccc2C)n[nH]c1=S,8.1%
9,COc1ccc(-c2nnn(CC#N)n2)cc1OC,-3.6%
10,CC(C(=O)N1CCCCC1)n1sc2ccccc2c1=O (stereo unspecified),-2.6%
11,COc1ccc2c(c1)CC/C(=C\Nc1ccc3c(c1)OCO3)C2=O,89.9% (active)
12,Cc1ccc2[nH]c3c(c2c1)CCc1cn[nH]c1-3,69.4% (active)
13,CCOC(=O)c1ccccc1NC(=O)COC(=O)c1ccc(C)c(S(=O)(=O)N2CCOCC2)c1,6.5%
14,CCOc1ccc(-c2[nH]nc3c2C(c2ccc(O)cc2)C(C#N)=C(N)O3)cc1 (stereo unspecified),27.8%
15,CC[n+]1c(/C=C/C=C/N(C(C)=O)c2ccccc2)sc2cc(OC)ccc21,-17.8%
16,O=C1NC(=Nc2ccccc2)c2ccc([N+](=O)[O-])cc21,28.5%
17,Brc1cccc(-c2nnc3sc(CN4CCC5(CC4)OCCO5)cn23)c1,101% (active)
18,O=c1c2ccccc2c2ccccc2c(=O)n1-c1ccccc1,3.9%
19,CNC(=O)c1nn(-c2ccc(Cl)cc2)ccc1=O,6.2%
20,O=[N+]([O-])c1cc(/C=N/NC(=S)Nc2ccccc2Cl)ccc1Cl,-6.9%
21,CCOC(=O)c1c(N)sn(-c2ccccc2C)c1=S,61.3% (active)
22,COc1cc(/C=C/C(=O)CC(=O)/C=C/c2ccc(O)c(OC)c2)ccc1O,5.3%
23,O=C(CN1C(=O)CCC1=O)c1ccc(-c2ccccc2)cc1,5.6%
24,CC(=O)c1ccc(NC(=S)N2CCN(c3cccc(Cl)c3)CC2)cc1,-6.5%
25,CC1=CC(=Nc2c(C)n(C)n(-c3ccccc3)c2=O)C=C(C)C1=O,83.8% (active)
26,COC(=O)c1c(NC(=O)c2ccco2)sc(C)c1C,5%

row,Structure (SMILES),inhibition
1,CC(C)(C)C1=CC(=Nc2ccccc2N)C=C(C(C)(C)C)C1=O,-7.3%
2,Cc1ccc(-c2cn3c(n2)SCC3)cc1,-3.8%
3,O=C(CSCc1ccc(Cl)cc1)Nc1ccc(S(=O)(=O)N2CCOCC2)cc1,11.5%
4,COc1cccc2cc(C(C)N(CCCN3CCOCC3)C(=S)Nc3cccc(C)c3)oc12 (stereo unspecified),5.2%
5,CC1=C(C(N)=O)C(c2cccs2)NC(=S)N1 (stereo unspecified),-11.8%
6,COc1ccc(CC(=O)OCC(=O)NC(=O)NC(C)C)cc1,9%
7,O=C1Nc2ccc([N+](=O)[O-])cc2C1=Nc1cccc(CO)c1,56.8% (active)
8,Cn1c(-c2cccc(Br)c2)n[nH]c1=O,-8.4%
9,COc1cc(/C=N/NC(=O)C(Cc2c[nH]c3ccccc23)NC(=O)OCC(C)C)cc([N+](=O)[O-])c1OCc1ccccc1 (stereo unspecified),13.6%
10,Nc1cc2nn(-c3ccccc3)nc2cc1Cl,69.4% (active)
11,CCOC(=O)c1c(-c2ccccc2)cn2ccccc12,53.7% (active)
12,COC(=O)c1c(C(=O)OC)c2cc(C(=O)c3ccccc3)ccn2c1Cl,-15.3%
13,O=C(NCc1ccccc1)c1cnc(-c2ccccn2)nc1C(F)(F)F,-3.7%
14,COc1ccc(CC(NC(C)=O)C(=O)NC2CCN(C(=O)NCc3ccccc3)CC2)cc1OC (stereo unspecified),-4.4%
15,CCN(CC)S(=O)(=O)N1CCC(C(=O)NCCN2CCOCC2)CC1,-6.8%
16,Cc1ccc(OCC(O)Cn2c(=N)n(CCN3CCOCC3)c3ccccc32)cc1 (stereo unspecified),-3.6%
17,Cc1ccc(-n2c(N)c(C(=O)N3CCN(C)CC3)sc2=S)cc1,2.7%
18,COc1ccc(CNC(=O)C(c2ccco2)N(C(=O)CNS(=O)(=O)c2ccccc2)c2ccccc2C)cc1 (stereo unspecified),14%
19,COCCn1c(=NC(=O)C2COc3ccccc3O2)sc2cc(S(N)(=O)=O)ccc21 (stereo unspecified),12.8%
20,CCN1CCc2c(C#N)c(NCc3ccccc3)nc(NCCO)c2C1,52.6% (active)
21,CCC(CC(C)(C)O)C(=O)NNC(=S)Nc1ccccc1 (stereo unspecified),3.1%
22,COC(=O)c1cccc(-n2cnnn2)c1,-6.9%
23,COC(=O)C(N)Cc1ccc(O)cc1 (stereo unspecified),-4.5%
24,O=C(Nc1ccc(S(=O)(=O)N2CCOCC2)cc1)c1ccc2c(c1)S(=O)(=O)c1ccccc1C2=O,-4.6%
25,O=C(CN1CCN(c2ccc(F)cc2)CC1)Nc1ccc(-n2cnnn2)cc1,3.3%
26,COc1ccc2ccccc2c1/C=N/NC(=O)c1sc(N)c(C#N)c1C,12.9%

row,Structure (SMILES),inhibition
1,Nc1c(C(=O)N2CCOCC2)sc(=S)n1-c1ccccc1,53.3% (active)
2,O=C(Nc1ccc(N2CCCCCC2)cc1)c1ccccc1Cl,21.5%
3,CN(CCO)c1nc(N)c2c(N)nc3c(c2c1C#N)CC(=O)N3Cc1cccs1,13.6%
4,CC1CCc2c(sc(NC(=O)COC(=O)C3CCCO3)c2C#N)C1 (stereo unspecified),-3.7%
5,CCCC(c1c(C)n(C)n(-c2ccccc2)c1=O)c1c(C)n(C)n(-c2ccccc2)c1=O,3.4%
6,COc1cc([N+](=O)[O-])ccc1NC(=O)/C=C/C(=O)O,-26.7%
7,COc1cc2c(C#N)c(N3CCOCC3)nc(N)c2c(N)n1,28.9%
8,O=C(COC(=O)[C@@H]1CCCN1S(=O)(=O)c1ccccc1F)Nc1ccc(OC(F)F)cc1,9.6%
9,CCSc1nnc(-c2ccccc2SC)o1,-75.6%
10,Cc1ccc(C(=O)Nc2ccc(Cl)cc2C)c(Cl)c1,-5.9%
11,CC(=O)N1C(C)(C)CC(=NOS(=O)(=O)c2ccccc2)CC1(C)C,-17.4%
12,CCN(CC)S(=O)(=O)c1ccc(NC(=O)c2cc(-c3cccs3)nc3ccccc23)cc1,-4.8%
13,NC(=O)N/N=C/c1ccccc1OCC(=O)NCc1ccccc1,1.8%
14,O=c1[nH]cnc2c1sc(=S)n2-c1ccccc1,50.7% (active)
15,CCCSc1cc(NCCOC(C)=O)c([N+](=O)[O-])c2nonc12,27.6%
16,CCCCS(=O)(=O)Nc1ccc2cn[nH]c2c1,10%
17,CCC(=O)Nc1ccc2ccccc2c1,12%
18,COc1ccc(NS(=O)(=O)c2ccc(N3CCCC3)c(NC(=S)Nc3ccc(SC(F)F)cc3)c2)cc1,59% (active)
19,CC(C)CCOc1ccc(C(=O)C[N+]2(C)CCOCC2)cc1,81.8% (active)
20,CC(=O)c1cc(NC(=O)c2ccc([N+](=O)[O-])cc2)c(=O)oc1C,-41%
21,CCOc1ccc(OCC(=O)OCn2c(SC)nnc(C)c2=O)cc1,15.9%
22,O=C(/C=C/c1ccc(S(=O)(=O)N2CCOCC2)cc1)NC(=S)NCCCn1ccnc1,-0.5%
23,COc1ccc(C2=Nn3c(nnc3-c3ccco3)SC2)cc1,-15.3%
